Several values for one entry are separate records, joined by “and”; a condition that tells them apart may be missing. Equal values may be shown once. This is part of a sample that, as a whole, favours compounds with a hit. Of some 83,000 tested, about 20% had one in any assay.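 48-hour exposure, single concentration, 96-well plates; percent growth endpoint where 0 means no net growth. Active: below 10.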 Activity calls are given as the source filed them.
Tests used:
Assay in all cases: NCI-60 one-dose screen, 48 h (100 = growth as untreated, 0 = no growth, -100 = all killed)
Details in all cases: 10 µM unless noted
SR leukemia = test system: SR leukemia
RPMI-8226 leukemia = test system: RPMI-8226 leukemia
OVCAR-8 ovarian = test system: OVCAR-8 ovarian
OVCAR-5 ovarian = test system: OVCAR-5 ovarian
OVCAR-4 ovarian = test system: OVCAR-4 ovarian
SK-OV-3 ovarian = test system: SK-OV-3 ovarian
IGROV1 ovarian = test system: IGROV1 ovarian
OVCAR-3 ovarian = test system: OVCAR-3 ovarian
HS 578T breast = test system: HS 578T breast
NCI/ADR-RES ovarian = test system: NCI/ADR-RES ovarian

Structure (SMILES)	growth (SR leukemia)	growth (RPMI-8226 leukemia)	growth (OVCAR-8 ovarian)	growth (OVCAR-5 ovarian)	growth (OVCAR-4 ovarian)	growth (SK-OV-3 ovarian)	growth (IGROV1 ovarian)	growth (OVCAR-3 ovarian)	growth (HS 578T breast)	growth (NCI/ADR-RES ovarian)
CCOC(=O)Nc1ccc2c(c1)/C(=N\NC(N)=S)c1ccccc1-2	47.2% (inactive) and 34.7% (inactive)	22.3% (inactive)	34.6% (inactive) and 55.5% (inactive)	105% (inactive) and 92% (inactive)	61% (inactive) and 77.1% (inactive)	96.5% (inactive) and 93.2% (inactive)	93.5% (inactive) and 103% (inactive)	48% (inactive) and 83.4% (inactive)	69.9% (inactive) and 92.9% (inactive)	29.5% (inactive) and 45.6% (inactive)
O=C(c1ccc(Cl)cc1)C(NCCO)c1ccc(Cl)cc1 (stereo not given)	92.8% (inactive) and 88.1% (inactive)	79.3% (inactive) and 113% (inactive)	99.2% (inactive) and 99.8% (inactive)	108% (inactive) and 99.5% (inactive)	103% (inactive)	107% (inactive) and 98.2% (inactive)	88.5% (inactive) and 91.7% (inactive)	104% (inactive) and 101% (inactive)	101% (inactive) and 117% (inactive)	98.1% (inactive) and 98% (inactive)
CC1=C[C@H]2c3c(c(O)c(O)c4oc5cc(O)cc(O)c5c(=O)c34)[C@H](c3cc(O)c(O)c4oc5cc(O)cc(O)c5c(=O)c34)[C@H]2C(C)(C)C1	1.73% (active) and 3.96% (active)	4.38% (active) and -30.3% (active)	4.35% (active) and 4.94% (active)	11% (inactive) and 12.4% (inactive)	20.7% (inactive) and 7.19% (active)	-1.03% (active)	14.1% (inactive) and -13.1% (active)	-5.67% (active) and -43.9% (active)	3.36% (active) and -17.1% (active)	55.8% (inactive) and 23.7% (inactive)
COc1ccc(-c2cn[nH]c2-c2cc(OC)c(OC)c(OC)c2)cc1N	12% (inactive) and 19.5% (inactive)	29.4% (inactive) and 23.7% (inactive)	21.3% (inactive) and 12.9% (inactive)	46% (inactive) and 48.7% (inactive)	47.6% (inactive) and 38.8% (inactive)	23% (inactive) and 36.5% (inactive)	37.2% (inactive) and 15.6% (inactive)	-7.09% (active) and -1.14% (active)	39.5% (inactive) and 40% (inactive)	-5.9% (active) and 4.84% (active)
O=C1NC(=O)C2(CCc3ccccc32)N1 (stereo not given)	111% (inactive) and 95.6% (inactive)	106% (inactive) and 95.6% (inactive)	110% (inactive) and 102% (inactive)	108% (inactive) and 78.7% (inactive)	103% (inactive) and 108% (inactive)	114% (inactive) and 101% (inactive)	119% (inactive) and 106% (inactive)	99.5% (inactive) and 114% (inactive)	121% (inactive)	109% (inactive) and 92.5% (inactive)
COc1cc2nc(N3CCC[C@@H](NC(=O)C4COc5ccccc5O4)C3)nc(N)c2cc1OC (stereo not given in full)	88.3% (inactive) and 91.2% (inactive)	95.2% (inactive) and 91.4% (inactive)	100% (inactive) and 94.3% (inactive)	102% (inactive) and 97.1% (inactive)	101% (inactive) and 95.4% (inactive)	105% (inactive) and 106% (inactive)	105% (inactive) and 108% (inactive)	105% (inactive) and 106% (inactive)	110% (inactive) and 109% (inactive)	109% (inactive) and 106% (inactive)
CN1CCN(Cc2occc(=O)c2O)CCN(C)CCN(Cc2occc(=O)c2O)CC1	79.5% (inactive) and 31.1% (inactive)	97.2% (inactive) and 29.5% (inactive)	98.8% (inactive) and 64.2% (inactive)	104% (inactive) and 72.1% (inactive)	102% (inactive) and 77% (inactive)	91% (inactive) and 49.5% (inactive)	96.3% (inactive) and 54% (inactive)	117% (inactive) and 28.6% (inactive)	90.4% (inactive) and 84.2% (inactive)	105% (inactive) and 78.7% (inactive)
CC(C)N=c1cc2n(-c3ccc(Cl)cc3)c3ccccc3nc-2cc1Nc1ccc(Cl)cc1	-35.4% (active) and 9.31% (active)	2.57% (active) and -21.9% (active) and -42.6% (active)	15.1% (inactive) and 48.7% (inactive) and 14.1% (inactive)	38.3% (inactive) and 49.6% (inactive) and 11.3% (inactive)	5.39% (active) and 11.1% (inactive) and 7.85% (active)	37.6% (inactive) and 52.9% (inactive) and 42.6% (inactive)	30.2% (inactive) and -9.37% (active)	-37.5% (active) and -71.1% (active) and -66.3% (active)	-13.2% (active) and 13.1% (inactive)	23.2% (inactive) and -2.63% (active) and 39.2% (inactive)
CC(=O)Nc1ccc(O)cc1	117% (inactive) and 98.7% (inactive)	105% (inactive)	92.1% (inactive) and 103% (inactive) and 109% (inactive)	91.6% (inactive) and 118% (inactive) and 105% (inactive)	105% (inactive) and 131% (inactive)	114% (inactive) and 115% (inactive) and 91.5% (inactive)	107% (inactive) and 114% (inactive)	103% (inactive) and 102% (inactive) and 107% (inactive)	113% (inactive) and 109% (inactive)	101% (inactive) and 93.7% (inactive) and 104% (inactive)
OCCN1CCN(CCCN2c3ccccc3Sc3ccc(Cl)cc32)CC1	36.6% (inactive)	37.6% (inactive) and 68.9% (inactive)	89.3% (inactive) and 107% (inactive)	61.3% (inactive) and 90.7% (inactive)	74.2% (inactive) and 69.8% (inactive)	70% (inactive) and 87.5% (inactive)	47.7% (inactive) and 57.8% (inactive)	83% (inactive) and 81.5% (inactive)	63.1% (inactive) and 72.3% (inactive)	60.9% (inactive) and 76% (inactive)
CCOC(=O)C(C(=O)OCC)C(c1ccccc1)N1CCN(c2ccccc2)CC1 (stereo not given)	97.9% (inactive) and 101% (inactive)	102% (inactive) and 103% (inactive)	101% (inactive) and 90.3% (inactive)	112% (inactive) and 111% (inactive)	102% (inactive) and 113% (inactive)	115% (inactive) and 108% (inactive)	107% (inactive)	123% (inactive) and 120% (inactive)	103% (inactive) and 104% (inactive)	107% (inactive)
CCN(CC)C(=S)SSC(=S)N(CC)CC	3.32% (active) and 89% (inactive)	45.4% (inactive) and 110% (inactive)	65.8% (inactive) and 89.4% (inactive)	86% (inactive) and 100% (inactive)	76.6% (inactive) and 94.6% (inactive)	98.7% (inactive) and 102% (inactive)	77.5% (inactive) and 113% (inactive)	68.3% (inactive) and 108% (inactive)	111% (inactive)	84.1% (inactive) and 106% (inactive)
CO/N=C/C=C\C(=O)N/C=C/C[C@H]1/C=C/[C@H](O)/C=C\C=C\c2cccc(O)c2C(=O)O1	6.08% (active) and 20.5% (inactive)	12.8% (inactive) and 11.6% (inactive)	27.5% (inactive) and 29.7% (inactive)	39.5% (inactive) and 44.7% (inactive)	72% (inactive) and 69.4% (inactive)	49.6% (inactive) and 35% (inactive)	36.5% (inactive) and 40.3% (inactive)	60.9% (inactive) and 36.3% (inactive)	50.9% (inactive) and 57.1% (inactive)	44.4% (inactive) and 32.6% (inactive)

From PubChem BioAssay (NCI)
